# Test results: PubChem BioAssay (EPA / NIEHS)
# Active and inactive are the calls of the source. Rule for the calls: active = hit-call score of the fitted dose curve at least 0.9, where 1 is the maximum; inactive = score below 0.9.
# What was measured:
# [1] = ATG_AP_1_CIS: Attagene CIS-FACTORIAL HepG2 Assay for human Activator Protein 1 (AP-1) (AID 2282931); conditions: HepG2 Attagene cis-factorial AP-1 reporter mRNA; actives raise or lower the signal
# How it was run: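 HepG2, transient cis-reporter transfection; 24 h; readout RT-PCR/CE fluorescence; DMSO baseline, gain and loss fitted.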
# [2] = ATG_AP_2_CIS: Attagene CIS-FACTORIAL HepG2 Assay for human Activator Protein 2 (AP-2) (AID 2282932); conditions: HepG2 AP-2 cis-reporter, Attagene transcription factor profiling; actives raise or lower the signal
# How it was run: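 Step one: transient transfection of HepG2 with reporter transcription units. Step two: 24 h chemical exposure. Step three: RNA extraction, RT-PCR, labelled fragment analysis by capillary electrophoresis; DMSO serves as baseline.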
# [3] = ATG_BRE_CIS: Attagene CIS-FACTORIAL HepG2 Assay for human Bone Morphogenetic Protein (BMP) Response Element (BRE) (AID 2282933); conditions: HepG2 BMP response element reporter, Attagene transcription factor profiling; actives raise or lower the signal
# How it was run: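 Multiplexed cis-reporter assay, HepG2, 24 h exposure. mRNA from reporter units quantified via RT-PCR/CE; DMSO baseline; bidirectional curve fit.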
# [4] = biological target: Retinoic acid receptor alpha (Homo sapiens) (UniProt P10276); experiment: ATG_DR5_RAR_CIS: Attagene CIS-FACTORIAL HepG2 Assay for human Retinoic Acid Receptor Alpha (RARE), DR5 submotif (AID 2282934); conditions: HepG2 Attagene cis-factorial RARE DR5 reporter, mRNA; actives raise or lower the signal;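 for AC50: reporter responds to endogenous RAR alpha beta and gamma in HepG2 not RARA alone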
# Sequence of Retinoic acid receptor alpha (Homo sapiens) (P10276 whole entry, looked up): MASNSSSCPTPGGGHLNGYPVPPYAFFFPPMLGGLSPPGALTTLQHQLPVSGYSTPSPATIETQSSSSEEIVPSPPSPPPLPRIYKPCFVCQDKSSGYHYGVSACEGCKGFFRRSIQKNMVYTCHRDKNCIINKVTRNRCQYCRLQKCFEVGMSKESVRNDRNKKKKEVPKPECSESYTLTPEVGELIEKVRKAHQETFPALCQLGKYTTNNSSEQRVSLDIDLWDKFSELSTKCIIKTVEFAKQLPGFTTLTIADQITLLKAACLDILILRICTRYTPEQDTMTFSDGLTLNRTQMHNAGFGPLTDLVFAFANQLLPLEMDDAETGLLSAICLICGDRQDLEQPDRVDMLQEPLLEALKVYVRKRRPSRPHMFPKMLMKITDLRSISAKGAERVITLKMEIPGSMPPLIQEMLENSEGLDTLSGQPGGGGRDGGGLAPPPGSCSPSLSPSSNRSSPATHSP
# How it was run: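 Reporter transcripts from a DR5-regulated unit, measured via RT-PCR plus capillary electrophoresis, reflect endogenous RAR activity in transiently transfected human HepG2 liver cells. Exposure lasted 24 h; gain or loss of signal scored against DMSO.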
# [5] = biological target: Transcription factor E2F1 (Homo sapiens) (UniProt Q01094); experiment: ATG_E2F_CIS: Attagene CIS-FACTORIAL HepG2 Assay for human E2F Transcription Factor 1 (AID 2282935); conditions: HepG2 Attagene cis-reporter, E2F reporter RNA transcripts; actives raise or lower the signal
# Sequence of Transcription factor E2F1 (Homo sapiens) (Q01094 whole entry, looked up): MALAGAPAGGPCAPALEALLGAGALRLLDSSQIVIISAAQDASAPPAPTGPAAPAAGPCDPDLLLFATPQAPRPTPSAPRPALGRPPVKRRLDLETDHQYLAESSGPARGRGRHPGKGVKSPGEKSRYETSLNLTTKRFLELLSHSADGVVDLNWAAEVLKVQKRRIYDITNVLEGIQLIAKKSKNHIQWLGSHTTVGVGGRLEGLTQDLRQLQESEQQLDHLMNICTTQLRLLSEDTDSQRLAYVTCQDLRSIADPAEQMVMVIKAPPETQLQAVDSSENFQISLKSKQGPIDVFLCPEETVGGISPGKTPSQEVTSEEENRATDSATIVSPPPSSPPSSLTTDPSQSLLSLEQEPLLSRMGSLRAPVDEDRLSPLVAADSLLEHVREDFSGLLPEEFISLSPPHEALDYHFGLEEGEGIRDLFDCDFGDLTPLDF
# How it was run: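 Total RNA from 24 h-treated, reporter-transfected HepG2 cells undergoes DNase I treatment, oligo(dT) reverse transcription, PCR and 6-FAM primer extension before capillary electrophoresis.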
# [6] = ATG_E_Box_CIS: Attagene CIS-FACTORIAL HepG2 Assay for human Enhancer Box (E-box) (AID 2282936); conditions: HepG2 E-box cis-reporter transcription, actives raise or lower the signal
# How it was run: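 DMSO served as negative control and baseline for bidirectional fitting. Human hepatoma HepG2 cells, transiently transfected with cis-reporter constructs, were dosed 24 h; reporter mRNA read by RT-PCR and capillary electrophoresis.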
# [7] = ATG_EGR_CIS: Attagene CIS-FACTORIAL HepG2 Assay for human Early Growth Response 1 (EGR1) (AID 2282938); conditions: HepG2 Attagene CIS-FACTORIAL EGR reporter mRNA; actives raise or lower the signal
# How it was run: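 After a 24 h treatment of transiently transfected HepG2 cells, total RNA was reverse-transcribed and reporter sequences PCR-amplified, labelled and run on capillary electrophoresis. Reporters sit under cis-regulatory promoters sensing endogenous factors.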
# [8] = ATG_M_19_CIS: Attagene CIS-FACTORIAL HepG2 Assay for M19 Transcription Factor (Internal Marker) (AID 2282939); conditions: HepG2 Attagene CIS-FACTORIAL M19 internal marker reporter; actives raise or lower the signal
# How it was run: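 Signals come from fluorescence of labelled reporter-specific PCR fragments resolved by capillary electrophoresis, following 24 h treatment of HepG2 cells transfected with cis-promoter reporter units; activity was fitted in both directions relative to DMSO.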
# [9] = ATG_Ets_CIS: Attagene CIS-FACTORIAL HepG2 Assay for human Erythroblast Transformation Specific (ETS) (AID 2282941); conditions: HepG2 ETS cis-reporter transcription, actives raise or lower the signal
# How it was run: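 HepG2 cells transiently transfected with cis-promoter reporter transcription units were dosed for 24 h; reporter mRNA was measured by RT-PCR, 6-FAM primer extension, HpaI digestion and capillary electrophoresis, with bidirectional fitting against DMSO baseline.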
# [10] = biological target: Hepatocyte nuclear factor 3-beta (Homo sapiens) (UniProt Q9Y261); experiment: ATG_FoxA2_CIS: Attagene CIS-FACTORIAL HepG2 Assay for human Forkhead box A2 (FOXA2) (AID 2282942); conditions: HepG2 cis-reporter transcription factor activity, 24 h; actives raise or lower the signal
# Sequence of Hepatocyte nuclear factor 3-beta (Homo sapiens) (Q9Y261 whole entry, looked up): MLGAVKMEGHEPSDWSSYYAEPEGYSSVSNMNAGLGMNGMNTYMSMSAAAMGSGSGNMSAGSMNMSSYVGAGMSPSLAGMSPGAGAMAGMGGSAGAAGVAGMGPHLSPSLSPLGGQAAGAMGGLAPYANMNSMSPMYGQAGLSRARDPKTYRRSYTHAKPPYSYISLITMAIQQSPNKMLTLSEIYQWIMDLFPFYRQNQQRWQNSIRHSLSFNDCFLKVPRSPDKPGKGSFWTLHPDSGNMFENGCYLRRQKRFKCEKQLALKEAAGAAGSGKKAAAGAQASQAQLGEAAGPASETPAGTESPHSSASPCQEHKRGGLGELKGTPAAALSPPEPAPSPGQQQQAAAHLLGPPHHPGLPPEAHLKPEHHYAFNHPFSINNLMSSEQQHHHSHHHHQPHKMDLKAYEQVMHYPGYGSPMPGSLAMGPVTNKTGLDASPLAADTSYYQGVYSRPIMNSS
# How it was run: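 24 h dosing of HepG2 bearing cis-reporter constructs; mRNA readout by RT-PCR/CE fluorescence; bidirectional fit, DMSO baseline.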
# [11] = ATG_FoxO_CIS: Attagene CIS-FACTORIAL HepG2 Assay for human Forkhead box O (FoxO) (AID 2282943); conditions: HepG2 Attagene cis-reporter, FoxO element, mRNA; actives raise or lower the signal
# How it was run: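 Endogenous transcription factor activity read from multiplexed cis-promoter reporter transcripts in transiently transfected HepG2, 24 h after dosing. Reporter RNA measured via RT-PCR plus capillary electrophoresis of FAM-labeled products; gain or loss relative to DMSO.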
# [12] = ATG_GLI_CIS: Attagene CIS-FACTORIAL HepG2 Assay for human Zinc Finger Protein GLI1 (AID 2282945); conditions: HepG2, Attagene cis-factorial reporter mRNA, GLI element; actives raise or lower the signal
# How it was run: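 Bidirectional curve fits relative to DMSO, using reporter mRNA levels from RT-PCR plus capillary electrophoresis. Cells were HepG2 transiently carrying cis-regulated reporter constructs, harvested 24 h after dosing.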
# [13] = biological target: Bile acid receptor (Homo sapiens) (UniProt Q96RI1); experiment: ATG_IR1_CIS: Attagene CIS-FACTORIAL HepG2 Assay for human Nuclear Receptor Subfamily 1 Group H Member 4 (NR1H4), IR1 submotif (AID 2282946); conditions: IR1 reporter transcription, actives raise or lower the signal
# Sequence of Bile acid receptor (Homo sapiens) (Q96RI1 whole entry, looked up, the tested form may be a part): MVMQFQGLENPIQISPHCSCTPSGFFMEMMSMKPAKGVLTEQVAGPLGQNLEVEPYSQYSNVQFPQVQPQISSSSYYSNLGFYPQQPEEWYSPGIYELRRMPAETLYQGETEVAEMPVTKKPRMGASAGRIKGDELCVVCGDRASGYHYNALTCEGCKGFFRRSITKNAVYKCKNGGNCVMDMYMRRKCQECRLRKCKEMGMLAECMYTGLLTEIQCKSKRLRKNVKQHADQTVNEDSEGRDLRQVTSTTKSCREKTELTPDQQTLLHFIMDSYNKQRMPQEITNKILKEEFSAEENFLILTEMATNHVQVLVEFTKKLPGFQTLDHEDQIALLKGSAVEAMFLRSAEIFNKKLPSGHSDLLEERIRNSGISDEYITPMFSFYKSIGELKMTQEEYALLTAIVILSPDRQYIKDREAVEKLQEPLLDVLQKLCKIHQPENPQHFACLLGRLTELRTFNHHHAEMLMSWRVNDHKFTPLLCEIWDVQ
# How it was run: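 Cells (human HepG2) carry transiently transfected cis-promoter reporter transcription units. Compounds are incubated 24 h, total RNA is reverse-transcribed and amplified, and labelled fragments are resolved by capillary electrophoresis. Curves use DMSO as baseline.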
# [14] = ATG_GRE_CIS: Attagene CIS-FACTORIAL HepG2 Assay for human Glucocorticoid Response Elements (GRE) (AID 2282947); conditions: HepG2 GRE cis-reporter, Attagene multiplex mRNA; actives raise or lower the signal
# How it was run: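 Assay uses human hepatoma HepG2 cells transfected with cis-promoter reporter units, exposed 24 h. mRNA from reporters detected by RT-PCR plus capillary electrophoresis; DMSO serves as negative control and baseline.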
# [15] = ATG_ISRE_CIS: Attagene CIS-FACTORIAL HepG2 Assay for human Interferon Regulatory Factor 1 (IRF1) binding to an Interferon-Stimulated Response Element (ISRE) (AID 2282948); conditions: HepG2 ISRE cis-reporter (Attagene), mRNA transcription readout; actives raise or lower the signal
# How it was run: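 HepG2 cells transiently transfected with multiplexed cis-promoter reporter units; after 24 h compound exposure, reporter mRNA quantified by RT-PCR, FAM labelling, HpaI digestion and capillary electrophoresis. Bidirectional fit versus DMSO baseline.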
# [16] = ATG_M_32_CIS: Attagene CIS-FACTORIAL HepG2 Assay for M32 Transcription Factor (Internal Marker) (AID 2282949); conditions: HepG2 Attagene cis-factorial M32 reporter, mRNA; actives raise or lower the signal;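 note: background control marker of the multiplexed CIS panel rather than a real target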
# How it was run: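 Internal background marker read-out: RT-PCR/capillary electrophoresis fluorescence of reporter transcripts from transiently transfected HepG2 cells after 24 h chemical exposure. Activity fitted bidirectionally relative to DMSO negative control.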
# [17] = ATG_M_06_CIS: Attagene CIS-FACTORIAL HepG2 Assay for M06 Transcription Factor (Internal Marker) (AID 2282950); conditions: HepG2 Attagene CIS-FACTORIAL M06 internal marker reporter; actives raise or lower the signal
# How it was run: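 HepG2 liver cells, 24 h exposure. Reporter transcripts from transfected cis-element constructs quantified by RT-PCR/capillary electrophoresis fluorescence. Bidirectional curve fit against DMSO.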
# [18] = ATG_M_61_CIS: Attagene CIS-FACTORIAL HepG2 Assay for M61 Transcription Factor (Internal Marker) (AID 2282937); conditions: HepG2 Attagene CIS-FACTORIAL M61 internal marker reporter; actives raise or lower the signal
# How it was run: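 Transfect HepG2 with MRTUs; dose 24 h; isolate RNA; reverse-transcribe with DNase I treatment; PCR-amplify, FAM-label and cut with HpaI for 2 h at 37 C; resolve by CE. Bidirectional fitting against DMSO.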
# [19] = ATG_ERE_CIS: Attagene CIS-FACTORIAL HepG2 Assay for Estrogen Response Element (ERE) (AID 2282940); conditions: HepG2 ERE cis-reporter, Attagene RNA transcript; actives raise or lower the signal
# How it was run: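 Fluorescence of capillary-separated, FAM-labelled reporter cDNA fragments indicates reporter mRNA levels in HepG2 cells exposed to chemicals for 24 h. Transient transfection with cis-regulated units; data fitted in both directions against DMSO.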
# [20] = ATG_GATA_CIS: Attagene CIS-FACTORIAL HepG2 Assay for human GATA Binding Protein (AID 2282944); conditions: HepG2 GATA cis-element reporter, Attagene multiplex mRNA; actives raise or lower the signal
# How it was run: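 After transfecting HepG2 cells with multiple cis-regulated reporter units, chemicals are dosed for 24 h; isolated RNA undergoes RT-PCR and fluorescent labeling before capillary electrophoresis, with activity expressed against DMSO.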
structure (smiles),measurement,setting,value
C=CCOC(N)=O,outcome,[1],inactive
same,outcome,[2],inactive
same,outcome,[3],inactive
same,outcome,[4],inactive
same,outcome,[5],inactive
same,outcome,[6],inactive
same,outcome,[7],inactive
same,outcome,[8],inactive
same,outcome,[9],inactive
same,outcome,[10],inactive
same,outcome,[11],inactive
same,outcome,[12],inactive
same,outcome,[13],inactive
same,outcome,[14],inactive
same,outcome,[15],inactive
same,outcome,[16],inactive
same,outcome,[17],inactive
CCCCCCCCCCCCN(C)C,outcome,[1],inactive
same,AC50,[2],33.4 µM (active)
same,outcome,[3],inactive
same,AC50,[4],57.4 µM (active)
same,outcome,[5],inactive
same,AC50,[6],7.96 µM (active)
same,outcome,[18],inactive
same,outcome,[8],inactive
same,outcome,[19],inactive
same,outcome,[9],inactive
same,outcome,[10],inactive
same,AC50,[11],58.7 µM (active)
same,outcome,[20],inactive
same,outcome,[12],inactive
same,AC50,[13],47.8 µM (active)
same,outcome,[14],inactive
same,outcome,[15],inactive
same,outcome,[16],inactive
same,outcome,[17],inactive
O=C(NC(=O)c1c(F)cccc1F)Nc1cc(Cl)c(Oc2ncc(C(F)(F)F)cc2Cl)c(Cl)c1,outcome,[1],inactive
same,outcome,[2],inactive
same,outcome,[3],inactive
same,outcome,[4],inactive
same,outcome,[5],inactive
same,outcome,[18],inactive
same,outcome,[7],inactive
same,outcome,[8],inactive
same,outcome,[19],inactive
same,outcome,[9],inactive
same,outcome,[10],inactive
same,outcome,[11],inactive
same,outcome,[20],inactive
same,outcome,[12],inactive
same,outcome,[13],inactive
same,outcome,[14],inactive
same,outcome,[15],inactive
same,outcome,[16],inactive
same,outcome,[17],inactive
O=C1C[C@@H]2OCC=C3CN4CC[C@]56c7ccccc7N1[C@H]5[C@H]2[C@H]3C[C@H]46,outcome,[1],inactive
same,outcome,[2],inactive
same,outcome,[3],inactive
same,outcome,[4],inactive
same,outcome,[5],inactive
same,outcome,[18],inactive
same,outcome,[7],inactive
same,outcome,[8],inactive
same,outcome,[9],inactive
same,outcome,[10],inactive
same,outcome,[11],inactive
same,outcome,[20],inactive
same,outcome,[12],inactive
same,outcome,[15],inactive
same,outcome,[16],inactive
same,outcome,[17],inactive
C[As+](C)(C)CC(=O)[O-],outcome,[1],inactive
same,outcome,[2],inactive
same,outcome,[3],inactive
same,outcome,[4],inactive
same,outcome,[5],inactive
same,outcome,[6],inactive
same,outcome,[7],inactive
same,outcome,[8],inactive
same,outcome,[19],inactive
same,outcome,[9],inactive
same,outcome,[10],inactive
same,outcome,[11],inactive
same,outcome,[20],inactive
same,outcome,[12],inactive
same,outcome,[13],inactive
same,outcome,[14],inactive
same,outcome,[15],inactive
same,outcome,[16],inactive
same,outcome,[17],inactive
CC(O)(CS(=O)(=O)c1ccc(F)cc1)C(=O)Nc1ccc(C#N)c(C(F)(F)F)c1 (stereo unspecified),outcome,[1],inactive
same,outcome,[2],inactive
same,AC50,[3],98.5 µM (active)
same,outcome,[4],inactive
same,outcome,[5],inactive
same,outcome,[6],inactive
same,outcome,[7],inactive
same,outcome,[8],inactive
same,outcome,[19],inactive
same,outcome,[9],inactive
same,outcome,[10],inactive
same,outcome,[11],inactive
same,outcome,[20],inactive
same,outcome,[12],inactive
same,outcome,[14],inactive
same,outcome,[15],inactive
same,outcome,[16],inactive
CCOC(=O)c1ccccc1S(=O)(=O)NC(=O)Nc1nc(Cl)cc(OC)n1,outcome,[1],inactive
same,outcome,[2],inactive
same,outcome,[3],inactive
same,outcome,[4],inactive
same,outcome,[5],inactive
same,outcome,[18],inactive
same,outcome,[7],inactive
same,outcome,[8],inactive
same,outcome,[19],inactive
same,outcome,[9],inactive
same,outcome,[10],inactive
same,outcome,[11],inactive
same,outcome,[20],inactive
same,outcome,[12],inactive
same,outcome,[13],inactive
same,outcome,[14],inactive
same,outcome,[15],inactive
same,outcome,[16],inactive
same,outcome,[17],inactive
